Pf Dd2 growth: blocks in vitro growth of P. falciparum Dd2; P. falciparum Dd2 growth, SYBR Green, 72 h; Potency, µM (series often up to 28.9 µM), most hits filed as inhibitors; 4.3% of 120,000 active; active = well fitted inhibition curve with a large enough effect; note: nearly all actives have a fitted effect of over 65% in size
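Infected erythrocytes (Dd2, 0.3% parasitemia, 2.5% hematocrit final) are added to compound in RPMI-1640/Albumax II medium, grown 72 h at 37C in low oxygen, then lysed with saponin/Triton-X containing SYBR Green and read by fluorescence.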
Of the large screens only hits and unclear results are named; the others gave an inactive call. This excerpt belongs to a sample that is enriched for hits.

COCCNc1nc2c([S+](=O)([O-])c3cc(OC)ccc3OC)nnn2c2ccccc12	none
CCOC(=O)c1c(NC(=O)CS(=O)(=O)c2ccc(Cl)cc2)sc2c1CCCC2	none
COc1ccc([C@H]2C[C@@H](O)[C@@H](O)[C@@H]2NC(=O)c2c(C)noc2C)cc1	none
Cc1ccccc1CN1CCN(C(=O)CN2CCCC2=O)CC(O)C1 (centres undefined)	none
COc1ccc(CNCCC(c2ccc3c(c2)OCO3)c2ccccc2OC)cc1 (centres undefined)	Pf Dd2 growth 5.01µM
COc1ccccc1/C=C/CN1CCCC(CNC(=O)COc2ccccc2OC)C1 (centres undefined)	Pf Dd2 growth 7.94µM
CCOC(=O)C1=C(CNCc2ccc(Cl)cc2)NC(=O)NC1c1ccccc1 (centres undefined)	none
CCCCCNc1ncnc2c1CN(c1ccc(Cl)cc1)C(=O)CN2C	none
O=C1CC[C@]2(C(=O)N3CCCCC3)CCCC[C@H]2N1CCc1ccccc1	none
CCN(CC)Cc1cnc2c(C(=O)NC3CCC(O)CC3)cnn2c1 (centres undefined)	none
CCN1C(=O)CCN(C(=O)c2cccc(C#N)c2)CC12CCOCC2	none
O=S(=O)(Nc1nc2n(n1)C(c1ccc(F)cc1)C=C(c1ccc(Cl)cc1)N2)c1ccccc1 (centres undefined)	none
CCC1CCCCN1S(=O)(=O)c1ccc(C(=O)Nc2sc3c(c2C(=O)NC)CCC3)cc1 (centres undefined)	Pf Dd2 growth 13µM
OC1CCOC2(CCN(Cc3ccncc3)CC2)C1 (centres undefined)	none
COc1ccc(-c2noc([C@@H]3CCCN3C(=O)Cc3cccc(F)c3)n2)cc1OC	none
COc1ccccc1CN1CCc2nc(C(=O)Nc3ccc(Cl)cc3)oc2CC1	none
NCCCC(=O)N1CCCC(N2CCN(Cc3ccc4c(c3)OCO4)CC2)C1 (centres undefined)	none
NC1CCC(n2cc(C(=O)NCc3noc(-c4ccccc4)n3)nn2)CC1 (centres undefined)	none
CC(C)NC(=O)NCc1nnc2n1C(C(=O)NCc1ccc(F)cc1)CC2 (centres undefined)	none
O=C1NC2(CCCN(C(=O)c3ccc(Cl)cc3)C2)Oc2ccccc21 (centres undefined)	none
COc1ccc(S(=O)(=O)N2CC[C@H]3NC(=O)N(c4ccc(C)cc4)C(=O)[C@H]32)cc1	none
CCOc1ccccc1C(=O)NCc1nnc2cc(-c3nc(CC)no3)ccn12	none
CNC(=O)[C@@H]1C[C@H](Oc2ccccc2)CN1C(=O)c1ccc2ccccc2n1	none
COc1ccc(Br)cc1CNC(=O)c1cc2c(=O)n(C)c3ccccc3c2s1	none
CC(C)n1cnnc1CC1CCCN(C(=O)c2n[nH]c3ccccc23)C1 (centres undefined)	none
COc1ccc(F)cc1-c1ncc2c(n1)OCCN(c1cccc(C(F)(F)F)c1)C2=O	none
COc1ccc(-c2ccc3c(c2)C(=O)N2CCN(C(=O)c4ccccc4)C[C@@H]2C(=O)N3)cc1	Pf Dd2 growth 5µM
O=C(C1CCCC1)N1CC2(CCN(Cc3ccccn3)CC2)Cc2ccccc21	Pf Dd2 growth 10µM
O=C1NCc2ccccc2CC12CCCCN2Cc1cncs1 (centres undefined)	none
COc1ccc(OC)c(NC(=O)c2c(NCc3ccc(OC)c(OC)c3)sc3c2CCC(C)C3)c1 (centres undefined)	Pf Dd2 growth 5.6µM
CCOc1ccc(-c2cc(C(=O)N3CCN(c4cccc(C)c4)C(C)C3)c3ccccc3n2)cc1 (centres undefined)	none
CC(C)[C@@H](N)C(=O)N1CCC(n2nccc2NC(=O)c2ccccc2)CC1	none
CC(=O)NC1(C)CCN(Cc2ccccc2-c2cccc(C(C)=O)c2)C1 (centres undefined)	none
CC(C)CN1C(=O)c2ccccc2C(C(=O)Nc2ccccn2)C12CCCC2 (centres undefined)	Pf Dd2 growth 14µM
FC(F)(F)c1ccc2nc([C@H]3CCN(CC4CC4)C3)[nH]c2c1	Pf Dd2 growth 12.6µM
COc1ccc(CCC(=O)N2CCCC(c3nc(C)ncc3-c3cccc(C)c3)C2)cc1OC (centres undefined)	none
N#C/C(=C/c1ccc(Cl)cc1Cl)c1nc2ccccc2c(=O)[nH]1	none
CC(C)CCNC(=O)c1ccc2c(c1)N(C)C(=O)c1ccccc1S2	none
CCOc1ccccc1NC(=O)c1c(NCc2ccc(C)o2)sc2c1CCC(C)C2 (centres undefined)	none
COC(=O)N1CCn2c(nn(-c3ccc(C)cc3)c2=O)C1	none
CCCCN(C)CCNC(=O)Cn1ncc2c([nH]c3ccccc32)c1=O	none
O=C(NCC1CCN(Cc2cccc(Cl)c2)CC1)Nc1cc(Cl)ccc1Cl	none
CN(C)C(=O)N1CCC2(CC1)CC(=O)N(c1ccccc1)c1ccccc1O2	none
O=[S+]1([O-])NCC2(CCN(Cc3cccc4ccccc34)CC2)Nc2ccccc21	none
Cc1ccc(NC(=O)N2CC(N(Cc3cccnc3)S(C)(=O)=O)C2)cc1C	none
O=C(NCc1ccc(F)cc1F)C1CCN(C(=O)c2ncn3c2COC(c2ccccc2)C3)CC1 (centres undefined)	none
CCCCn1c(CN(C)C(C)c2ccccc2OC)cnc1S(=O)(=O)CC (centres undefined)	Pf Dd2 growth 8.91µM
CC(C)Cc1cn(CC2CCCN(C(=O)c3ccc4c(c3)CCO4)C2)nn1 (centres undefined)	none

Bioassay records from PubChem.
